The whole screen tested about 37,000 compounds, of which about 2,800 (7.6%) were called active. Another 1% or so got no clear call; they are omitted. This is one part of a sample in which actives are shown more often than they occur. No stated cut-off is given here; in the data, active means inhibition above about 80%; inconclusive means no clear call, values can overlap the other calls; inactive means below that.

Usually inhibition stands for the drop in the measured response relative to a control, in per cent.

The assay can be described thus: NOMO-1 AML cell viability reduction, primary screen, STK33 inhibitor project, CellTiter-Glo luminescence (AID 2330). The following applies: NOMO-1 AML viability, 72 h, active compounds read high, concentration not given here.
Take `C[C@H]1CCC/C=C/C2C[C@H](O)C[C@H]2[C@H](O)/C=C\C(=O)O1` (stereo not given in full): the inhibition is 122% (active). The result for `CCCCC/C=C\C/C=C\C/C=C\C/C=C\CCCCCC(=O)NCCO` reads 10.8% (inactive). As to `c1ccc2c(c1)[I+]c1ccccc1-2`, the inhibition is 141% (active). In the case of `CCCCn1c(C)c(C(C)=O)c2c(OCC(=O)O)c(Cl)c(Cl)c(Cl)c21`, the inhibition is -7.33% (inactive). `COC1=CC23CCN(C)[C@H](Cc4cc(OC)c(OC)cc42)C3=CC1=O`: the inhibition was 24.6% (inactive). With `C[C@H]1O[C@@H](O[C@H]2CC[C@]3(CO)C4CC[C@]5(C)[C@@H](C6=CC(=O)OC6)CC[C@]5(O)[C@@H]4CC[C@H]3C2)[C@H](O)[C@H](O)[C@@H]1O[C@@H]1O[C@H](CO)[C@@H](O)[C@H](O)[C@H]1O` (stereo not given in full), the inhibition is 119% (active). With `Cc1ncsc1CCCl`, the inhibition was 11.2% (inactive). With `CC(C)c1ccc2c(c1O)CC[C@H]1C3=C(CC[C@]21C)C(=O)OC3`, the inhibition was 24.4% (inactive). The result for `COc1c(C(C)C)cc2c(c1O)[C@@]1(C(=O)O)CCCC(C)(C)C1CC2` (stereo not given in full) reads 16% (inactive); that for `CCCCCCCCCCCCCC(=O)O[C@@H]1[C@@H](C)[C@@]2(O)[C@@H](C=C(CO)C[C@]3(O)C(=O)C(C)=C[C@@H]23)[C@@H]2C(C)(C)[C@]12OC(C)=O`, 98.2% (active); that for `CC(C)Nc1nc(Cl)nc(NC(C)C)n1`, 8.29% (inactive). For the molecule `O=C(Nc1ccc2c(C(F)(F)F)cc(=O)oc2c1)c1nc2ncccn2n1`, the inhibition is 7.98% (inactive). Consider `C=CC(C)(C)c1cc2cc3c(cc2oc1=O)O[C@H](C(C)(C)O)C3`, for which the inhibition is 45.2% (inactive).

With `COc1ccccc1N1C(=O)NC(=O)C(CCc2ccncc2)(Cc2cccc3ccccc23)C1=O` (stereo not given), the inhibition was 32.3% (inactive). As for `O=C(c1ccccc1)C12CN3CN(CN(C3)C1)C2`, the inhibition was -14.9% (inactive). `COc1ccc(CNCc2nc3ccccc3c(=O)n2-c2ccc(F)cc2)cc1`: the inhibition was 23.8% (inactive).

For the molecule `COC1=C[C@@H]2[C@@H]3Cc4ccc(OC)c(O)c4[C@]2(CCN3C)CC1=O`, the inhibition was -7.75% (inactive). In the case of `COc1ccc2[nH]cc(CCNCc3ccc(Br)cc3)c2c1`, the inhibition was 48.6% (inactive). As for `CCCN(C/C=C/I)C1CCc2ccc(O)cc2C1` (stereo not given), the inhibition is 31.2% (inactive). Turning to `Cc1cc(OCc2cc(C(=O)O)oc2C)c2c3c(c(=O)oc2c1)CCCC3`, the inhibition was 0.325% (inactive).

Source of the values: PubChem BioAssay AID2330 (Broad Institute, 2010).
